Source: the supplement of paper PMC12669032
Unmarked numbers belong to inactive results.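 The calls were made as follows: active = AUC reduced over 20% with Padj below 0.05 in at least 2 of 3 replicates; inactive = otherwise.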

Experiments:
Experiment in all cases: growth AUC relative to DMSO control (median of replicates) (fraction); higher = more growth (less inhibition), active = hit call of the paper
Conditions in all cases: 20 µM; 24 h
Akkermansia muciniphila = system: Akkermansia muciniphila
Method in brief: (§1)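 Gut bacterial monocultures were grown anaerobically at 37 °C in mGAM from a starting OD600 of 0.05 with 20 µM compound (1% DMSO), in round-bottom 96-well plates under pierced gas-permeable seals, and OD600 was read hourly for 24 h. With the minimum OD set to 0, area under the growth curve was normalised to the plate median of solvent-only wells, or to row and column medians on the industrial chemical plate. Each value is the median of three biological replicates grown on separate days.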

Bacteroides caccae = system: Bacteroides caccae
Method in brief: as §1

Bacteroides clarus = system: Bacteroides clarus
Method in brief: as §1

Bacteroides dorei = system: Bacteroides dorei
Method in brief: as §1

Bacteroides stercoris = system: Bacteroides stercoris
Method in brief: as §1

[1] = system: Bacteroides thetaiotaomicron
Method in brief: as §1

Bacteroides uniformis = system: Bacteroides uniformis
Method in brief: as §1

[2] = system: Bifidobacterium longum subsp. longum
Method in brief: as §1

Clostridium difficile = system: Clostridium difficile
Method in brief: as §1

Collinsella aerofaciens = system: Collinsella aerofaciens
Method in brief: as §1

Coprococcus comes = system: Coprococcus comes
Method in brief: as §1

Escherichia coli ED1a = system: Escherichia coli ED1a
Method in brief: as §1

Escherichia coli IAI1 = system: Escherichia coli IAI1
Method in brief: as §1

Eubacterium rectale = system: Eubacterium rectale
Method in brief: as §1

[3] = system: Fusobacterium nucleatum subsp. animalis
Method in brief: as §1

Lactobacillus gasseri = system: Lactobacillus gasseri
Method in brief: as §1

Lactobacillus paracasei = system: Lactobacillus paracasei
Method in brief: as §1

Odoribacter splanchnicus = system: Odoribacter splanchnicus
Method in brief: as §1

[4] = system: Parabacteroides distasonis
Method in brief: as §1

Parabacteroides merdae = system: Parabacteroides merdae
Method in brief: as §1

Compound	growth AUC (Akkermansia muciniphila)	growth AUC (Bacteroides caccae)	growth AUC (Bacteroides clarus)	growth AUC (Bacteroides dorei)	growth AUC (Bacteroides stercoris)	growth AUC [1]	growth AUC (Bacteroides uniformis)	growth AUC [2]	growth AUC (Clostridium difficile)	growth AUC (Collinsella aerofaciens)	growth AUC (Coprococcus comes)	growth AUC (Escherichia coli ED1a)	growth AUC (Escherichia coli IAI1)	growth AUC (Eubacterium rectale)	growth AUC [3]	growth AUC (Lactobacillus gasseri)	growth AUC (Lactobacillus paracasei)	growth AUC (Odoribacter splanchnicus)	growth AUC [4]	growth AUC (Parabacteroides merdae)
C/C(=N/Nc1nc(C)cc(C)n1)c1ccccc1C	1.24	1.01	1.06	1	1.1	0.963	1.03	1.01	0.99	0.979	0.957	1.02	1.04	0.495 (active)	1.16	0.994	1.1	0.666	1.07	1.07
CCOP(=O)(OCC)Oc1ccc(S(C)(=O)=O)cc1	1.01	0.99	0.995	1.01	0.937	0.997	1.03	1.04	0.991	1.01	1.01	0.98	0.977	1.13	0.996	1	0.976	1	1.11	1.03
COCc1cnc(C2=NC(C)(C(C)C)C(=O)N2)c(C(=O)O)c1 (stereo not given)	1.12	0.971	1.03	0.918	1	0.999	1.01	1.22	0.973	0.998	0.971	1	0.982	1.09	1.05	0.91	0.934	1.05	1.03	0.987
CN(C)C1CSSSC1.O=C(O)C(=O)O	0.941	0.98	0.974	1.17	0.905	1.07	1.23	0.964	1.05	1.03	0.99	0.985	1.02	1.7	1.05	1.03	0.972	0.962	1.04	1.02
O=C(Nc1ccccc1)Nc1ccnc(Cl)c1	0.926	0.9	0.949	0.977	0.926	0.94	0.886	0.959	0.941	1.01	1.03	0.942	0.788 (active)	0.803	1.1	0.858	0.971	0.912	0.677 (active)	0.888
COC(=O)NC(=S)Nc1ccccc1NC(=S)NC(=O)OC	1.04	0.99	0.985	1.01	1.12	0.981	0.988	0.958	0.951	1.01	0.93	0.995	0.996	1.14	1.12	0.835	1.01	1.05	0.944	1.03
C[C@H]1[C@H](c2ccc(Cl)cc2)SC(=O)N1C(=O)NC1CCCCC1	0.988	0.91	0.965	0.945	1.13	0.952	0.943	0.923	0.987	0.928	1.03	1	0.996	1.05	1.07	0.791	1.03	0.832	0.725	0.947
OCC1C(CO)C2(Cl)C(Cl)=C(Cl)C1(Cl)C2(Cl)Cl (stereo not given)	0.817	0.721 (active)	0.818	0.859	0.259	0.799 (active)	0.275 (active)	1.04	0.901	0.947	0.934	0.994	0.975	1.07	1	0.827	1.01	0.59 (active)	1.09	0.892
O=C(NC(=O)c1ccccc1Cl)Nc1ccc(OC(F)(F)F)cc1	1.06	0.915	0.964	0.927	0.802	0.962	1.01	0.986	0.946	0.937	0.949	0.97	0.952	1.04	0.728	0.856	0.892	1.04	0.965	0.971
O=C(O)C(F)(F)C(F)(F)C(F)(F)C(F)(F)C(F)(F)C(F)(F)C(F)(F)F	1.01	1	1	0.998	1.01	1.04	0.963	1.04	0.991	1	1.02	1	0.998	1	1	1.01	0.966	0.979	0.934	1
COP(=O)(OC)OC1=C(Cl)C2C=CCC12 (stereo not given)	1.03	0.928	0.995	1	1.42	1.02	1.02	1.01	1	0.964	0.999	0.968	1.03	1.01	1.04	0.957	1.02	0.892	0.975	1.03
C[N+]1(C)CCCCC1.[Cl-]	0.993	1.02	1.03	1.02	1.02	1.03	1.05	1.01	1.01	1.02	1.07	1.03	0.992	1.2	1.09	0.976	1.02	0.941	1	1.04
Cc1cccc2sc3nncn3c12	0.892	0.989	0.965	1.04	1.03	0.993	1.01	0.964	0.973	1.07	0.98	0.987	0.977	0.939	0.988	1.05	0.957	1.03	0.991	1
CCCN(CCC)N=O	1.07	1.01	1.02	1	1	0.999	1.03	0.902	1.01	0.977	1.02	1.03	1	0.979	0.989	0.956	0.984	1.06	1.11	1.03
Cc1c(F)c(F)c(COC(=O)[C@@H]2[C@H](/C=C(\Cl)C(F)(F)F)C2(C)C)c(F)c1F (mixture of isomers)	0.937	0.943	0.993	0.935	0.981	0.989	1.01	0.997	1	0.976	0.956	1	0.993	1.01	1	0.897	0.956	1.04	0.976	0.994
CC1(C)C(C=C(Cl)Cl)C1C(=O)OC(C#N)c1ccc(F)c(Oc2ccccc2)c1 (mixture of isomers)	1.08	1	1.01	0.995	0.95	1.01	0.98	0.975	0.979	0.947	0.981	0.956	0.991	1.06	0.95	0.782	0.98	0.95	0.96	0.937
